# Experimental data as given in PubChem BioAssay (NCATS).
# Calls of active or inactive are those of the source. The call rests on the fitted dose curve.
# Assay: Cell Proliferation Assay Versus the ED40515 IL2 Dependent ATL cell lines (AID 1053195)
# Conditions: ED40515 IL2-dependent ATL cells
# Excerpt: Adult T-cell leukemia (ATL) develops in individuals infected with human T-cell lymphotropic virus-1 (HTLV-1). Clinically, ATL is subclassified into four subtypes: smoldering, chronic, lymphomatous, and acute. Two autocrine loops (IL-2/IL-2Ralpha and IL-15/IL-15Ralpha) and one paracrine stimulation loop that involves IL-9 expression by ATL cells and IL-9Ralpha expression on monocytes are required to maintain viability and proliferation in the smoldering and chronic forms of the disease. These assays examined the differential response profiles for the MIPE library of approved and investigational drugs versus an IL2 dependent and independent matched ATL cell line, with the current submission examining the differential response profiles for drugs on an IL2 dependent matched ATL cell line.
# Plate log growing ED40515 +IL2 cells: 1000cells/ well in 5uL phenol red free RPMI +5% FBS +1x p/s, Glutamine using 1536 well white griener tissue culture plates and multidrop cassette acoustic dispensing Columns 1 and 3 DMSO Columns 2 and 4, 9.2 uM Bortezomib Incubate 48 hours for celltiter glo 37C with 5%CO2 and 95% humidity with low evaporation lids Dispense 3 uL per well of cell titer glo with multidrop Incubate for 15 minutes at RT Read on VL/2 using Luminesence Wheel (Filter A)
row,Compound,Potency
1,CNC(=O)N1N=C(c2ccc(N)cc2)c2cc3c(cc2CC1C)OCO3 (stereo not given),14.8 µM (active)
2,CC1=C2C[C@@H]3[C@@H](CC=C4C[C@@H](O)CC[C@@]43C)[C@@H]2CC[C@]12O[C@H]1C[C@H](C)CN[C@H]1[C@H]2C,16.6 µM (active)
3,COC1(CS(=O)c2ccccc2)CCN(CCc2c[nH]c3ccc(F)cc23)CC1 (stereo not given),23.5 µM (active)
4,C[C@@H]1[C@@H](C(=O)C[C@H]2O[C@@H]3O[C@]4(C)CC[C@@H]5[C@H](C)CC[C@@H]([C@H]2C)[C@@]35OO4)O[C@@H]2O[C@]3(C)CC[C@H]4[C@H](C)CC[C@@H]1[C@@]24OO3,0.0066 µM (active)
5,CNC(=O)c1ccc(N2C(=S)N(c3ccc(C#N)c(C(F)(F)F)c3)C(=O)C23CCC3)cc1F,20.9 µM (active)
6,Cc1cc(SCc2sc(-c3ccc(C(F)(F)F)c(F)c3)nc2C)ccc1OCC(=O)O,18.7 µM (active)
7,CC(O)(CS(=O)(=O)c1ccc(F)cc1)C(=O)Nc1ccc(C#N)c(C(F)(F)F)c1 (stereo not given),14.8 µM (active)
8,O=C(O)C(=O)c1cn(Cc2ccccc2)c2ccc(-c3ccc(OC(F)(F)F)cc3)cc12,20.9 µM (active)
9,Cn1cc(C2=C(c3cn(C4CCN(Cc5ccccn5)CC4)c4ccccc34)C(=O)NC2=O)c2ccccc21,14.8 µM (active)
10,O=c1c(O)c(-c2ccc(O)c(O)c2)oc2cc(O)cc(O)c12,16.6 µM (active)
11,CCCCC/C=C\C/C=C\C/C=C\C/C=C\CCCC(=O)NC1CC1,16.6 µM (active)
12,CN(C)CCN(C)CCc1ccc(Cl)c(Cl)c1,16.6 µM (active)
13,CC(C)n1c(C=C[C@H](O)C[C@H](O)CC(=O)O)c(-c2ccc(F)cc2)c2ccccc21,0.209 µM (active)
14,C[C@@H]1[C@@H](CC(C[C@H]2O[C@@H]3O[C@]4(C)CC[C@@H]5[C@H](C)CC[C@@H]([C@H]2C)[C@@]35OO4)C[S+](=O)([O-])c2ccc(COC(=O)N(C)C)cc2)O[C@@H]2O[C@]3(C)CC[C@H]4[C@H](C)CC[C@@H]1[C@@]24OO3 (stereo not given in full),0.0166 µM (active)
15,C[C@]12CCC(=O)C(O)=C1CC[C@@H]1[C@@H]2CC[C@]2(C)C(=O)CC[C@@H]12,0.059 µM (active)
